Holding throughout (assay): DAPPL (digital affinity profiling via proximity ligation, sequencing); 10 mM Tris-HCl pH 7.5, 50 mM NaCl, 1 mM DTT, 4% glycerol, room temperature, 30 min; GST-TFs on glutathione beads, 16-mer random dsDNA library, 0.1% formaldehyde crosslink after washing; high values mean tight binding
Holding throughout (conditions): protein: recombinant; tags: N-terminal GST; dsDNA, one strand shown

For one assay, the target named is T1, ERF (Homo sapiens, UniProt P50548 1-548).
T1 sequence: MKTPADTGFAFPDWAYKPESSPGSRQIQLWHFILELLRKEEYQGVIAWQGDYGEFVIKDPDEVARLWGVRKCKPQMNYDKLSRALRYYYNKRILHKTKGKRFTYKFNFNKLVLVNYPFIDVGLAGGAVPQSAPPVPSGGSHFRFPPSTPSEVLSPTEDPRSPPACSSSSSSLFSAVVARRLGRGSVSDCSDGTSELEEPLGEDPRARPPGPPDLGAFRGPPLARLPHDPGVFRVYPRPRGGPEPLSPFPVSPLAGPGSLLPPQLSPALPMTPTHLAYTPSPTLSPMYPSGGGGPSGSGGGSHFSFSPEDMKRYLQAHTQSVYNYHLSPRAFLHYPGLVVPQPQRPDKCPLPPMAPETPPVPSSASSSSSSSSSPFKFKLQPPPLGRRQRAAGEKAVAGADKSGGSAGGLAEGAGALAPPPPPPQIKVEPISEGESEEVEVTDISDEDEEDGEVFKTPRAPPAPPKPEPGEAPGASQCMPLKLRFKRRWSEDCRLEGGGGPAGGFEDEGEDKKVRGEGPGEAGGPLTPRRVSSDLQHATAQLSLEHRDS
The gist of the method:
(§1)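 Each value of binding signal is a hexamer's read frequency for a factor divided by the same hexamer's frequency in the tag-only sample. Barcoded, bead-captured GST fusions of human transcription factors made in yeast were pooled with that sample and incubated with 200 nmole of a random double-stranded 16-mer DNA library in Tris/NaCl/DTT/glycerol buffer at room temperature for 30 min. Washing, 0.1% formaldehyde crosslinking, proximity ligation, PCR and Illumina NextSeq500 sequencing followed.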

A further assay deals with T2, ETV3L (Homo sapiens, UniProt Q6ZN32 1-361).
T2 sequence: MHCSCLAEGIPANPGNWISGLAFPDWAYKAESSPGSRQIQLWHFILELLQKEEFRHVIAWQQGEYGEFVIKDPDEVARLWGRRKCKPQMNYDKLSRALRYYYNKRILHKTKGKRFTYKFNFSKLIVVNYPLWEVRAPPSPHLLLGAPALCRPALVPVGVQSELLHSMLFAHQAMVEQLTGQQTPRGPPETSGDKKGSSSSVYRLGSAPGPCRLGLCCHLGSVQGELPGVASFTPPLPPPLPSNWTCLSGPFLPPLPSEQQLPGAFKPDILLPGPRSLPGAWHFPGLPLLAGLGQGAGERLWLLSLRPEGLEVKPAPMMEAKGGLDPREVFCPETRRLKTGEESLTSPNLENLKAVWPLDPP
The method, boiled down: as §1

The next assay has as its target T3, ETS2 (Homo sapiens, UniProt P15036 1-469).
T3 sequence: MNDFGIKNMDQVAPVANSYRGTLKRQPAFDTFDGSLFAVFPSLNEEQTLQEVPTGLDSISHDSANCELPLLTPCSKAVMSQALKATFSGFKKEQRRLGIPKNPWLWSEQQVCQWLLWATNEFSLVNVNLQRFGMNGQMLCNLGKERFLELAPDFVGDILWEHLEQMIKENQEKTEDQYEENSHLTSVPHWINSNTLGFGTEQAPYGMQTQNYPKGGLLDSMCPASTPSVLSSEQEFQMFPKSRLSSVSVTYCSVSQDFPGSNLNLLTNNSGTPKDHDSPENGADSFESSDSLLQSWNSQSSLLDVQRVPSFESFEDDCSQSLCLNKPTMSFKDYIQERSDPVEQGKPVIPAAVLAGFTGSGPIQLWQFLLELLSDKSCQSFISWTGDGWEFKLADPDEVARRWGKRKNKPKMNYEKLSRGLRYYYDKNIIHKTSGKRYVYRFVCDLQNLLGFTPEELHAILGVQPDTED
The method, boiled down: as §1

In the next assay the target is T4, SPDEF (Homo sapiens, UniProt O95238 1-335).
T4 sequence: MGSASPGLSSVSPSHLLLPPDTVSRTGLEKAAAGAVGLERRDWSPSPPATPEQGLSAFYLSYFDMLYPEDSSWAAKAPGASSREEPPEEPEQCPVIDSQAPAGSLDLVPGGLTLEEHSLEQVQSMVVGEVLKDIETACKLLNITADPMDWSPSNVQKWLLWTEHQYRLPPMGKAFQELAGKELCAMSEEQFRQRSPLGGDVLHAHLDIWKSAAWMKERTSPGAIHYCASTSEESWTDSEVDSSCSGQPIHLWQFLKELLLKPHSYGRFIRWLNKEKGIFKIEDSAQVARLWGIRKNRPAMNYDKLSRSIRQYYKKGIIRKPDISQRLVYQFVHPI
The gist of the method:
as §1

A further assay has as its target T5, ETV7 (Homo sapiens, UniProt Q9Y603 1-341).
T5 sequence: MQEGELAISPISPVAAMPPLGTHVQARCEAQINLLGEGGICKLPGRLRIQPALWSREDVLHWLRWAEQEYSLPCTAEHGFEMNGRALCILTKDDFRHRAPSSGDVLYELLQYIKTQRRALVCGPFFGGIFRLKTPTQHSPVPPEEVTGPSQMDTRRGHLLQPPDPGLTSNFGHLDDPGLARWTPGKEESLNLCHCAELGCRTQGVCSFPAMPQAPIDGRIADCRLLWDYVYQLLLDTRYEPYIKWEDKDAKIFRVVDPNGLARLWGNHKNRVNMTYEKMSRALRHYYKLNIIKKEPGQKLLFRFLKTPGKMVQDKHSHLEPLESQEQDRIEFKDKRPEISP
The method, boiled down:
as §1

In a further assay the target is T6, ELF5 (Homo sapiens, UniProt Q9UKW6-2 1-255).
T6 sequence: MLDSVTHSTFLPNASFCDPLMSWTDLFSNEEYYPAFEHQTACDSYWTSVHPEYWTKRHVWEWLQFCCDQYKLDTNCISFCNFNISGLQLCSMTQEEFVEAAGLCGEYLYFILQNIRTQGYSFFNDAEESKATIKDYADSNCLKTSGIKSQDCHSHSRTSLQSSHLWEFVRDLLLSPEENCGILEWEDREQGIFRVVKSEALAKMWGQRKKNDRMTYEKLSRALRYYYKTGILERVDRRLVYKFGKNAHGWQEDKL
The gist of the method: as §1

Another assay addresses T7, ETV3 (Homo sapiens, UniProt P41162-2 1-143).
T7 sequence: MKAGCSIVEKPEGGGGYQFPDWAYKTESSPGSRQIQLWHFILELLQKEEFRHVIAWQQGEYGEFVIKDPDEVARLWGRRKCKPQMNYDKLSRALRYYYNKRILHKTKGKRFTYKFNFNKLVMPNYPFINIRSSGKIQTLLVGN
The method, boiled down:
as §1

The next assay deals with ETV6 (Homo sapiens, UniProt P41212 1-452). The method, boiled down: as §1
Chain of ETV6 (P41212 whole entry): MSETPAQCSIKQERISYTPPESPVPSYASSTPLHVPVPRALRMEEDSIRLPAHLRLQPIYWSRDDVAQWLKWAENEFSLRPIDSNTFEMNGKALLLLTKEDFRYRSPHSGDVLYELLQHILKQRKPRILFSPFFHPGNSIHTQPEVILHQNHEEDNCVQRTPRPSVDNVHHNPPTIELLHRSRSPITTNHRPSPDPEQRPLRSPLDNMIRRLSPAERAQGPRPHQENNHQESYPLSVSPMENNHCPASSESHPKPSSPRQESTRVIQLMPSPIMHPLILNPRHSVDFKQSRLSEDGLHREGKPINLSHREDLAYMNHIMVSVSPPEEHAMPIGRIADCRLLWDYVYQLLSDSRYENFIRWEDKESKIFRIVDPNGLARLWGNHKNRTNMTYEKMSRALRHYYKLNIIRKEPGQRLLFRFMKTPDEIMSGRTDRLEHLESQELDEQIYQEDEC

With CTACCC, the binding signal in the assay with ERF was 1.29 fold enrichment (6-mer frequency, TF over GST control); in the assay with ETV3L, 1.32 fold enrichment (6-mer frequency, TF over GST control); with ETS2 it was 1.38 fold enrichment (6-mer frequency, TF over GST control); with SPDEF, 1.29 fold enrichment (6-mer frequency, TF over GST control); with ETV7, 1.23 fold enrichment (6-mer frequency, TF over GST control); with ELF5 it was 1.29 fold enrichment (6-mer frequency, TF over GST control). The binding signal with ETV3 is 1.28 fold enrichment (6-mer frequency, TF over GST control); with ETV6, 1.21 fold enrichment (6-mer frequency, TF over GST control).
For GTAATG, the binding signal with ERF was 1.12 fold enrichment (6-mer frequency, TF over GST control); in the assay with ETV3L, 1.11 fold enrichment (6-mer frequency, TF over GST control); in the assay with ETS2 it was 1.07 fold enrichment (6-mer frequency, TF over GST control); in the assay with SPDEF, 1.15 fold enrichment (6-mer frequency, TF over GST control); in the assay with ETV7, 1.05 fold enrichment (6-mer frequency, TF over GST control); in the assay with ELF5, 1.1 fold enrichment (6-mer frequency, TF over GST control). Also, in the assay with ETV6, the binding signal is 1.03 fold enrichment (6-mer frequency, TF over GST control).
As to TAGGGT, the binding signal in the assay with ERF is 1.15 fold enrichment (6-mer frequency, TF over GST control); in the assay with ETV3L, 1.03 fold enrichment (6-mer frequency, TF over GST control); with ETS2, 1.02 fold enrichment (6-mer frequency, TF over GST control); with SPDEF, 1.12 fold enrichment (6-mer frequency, TF over GST control); with ETV7 it was 1.11 fold enrichment (6-mer frequency, TF over GST control); in the assay with ELF5 it was 1.06 fold enrichment (6-mer frequency, TF over GST control). Further, in the assay with ETV6, the binding signal was 1.04 fold enrichment (6-mer frequency, TF over GST control).
As for TGCCGC, the binding signal with ERF was 1.32 fold enrichment (6-mer frequency, TF over GST control); in the assay with ETV3L, 1.22 fold enrichment (6-mer frequency, TF over GST control); in the assay with ETS2 it was 1.33 fold enrichment (6-mer frequency, TF over GST control); with SPDEF, 1.15 fold enrichment (6-mer frequency, TF over GST control); in the assay with ETV7, 1.22 fold enrichment (6-mer frequency, TF over GST control); with ELF5 it was 1.22 fold enrichment (6-mer frequency, TF over GST control). In addition, the binding signal in the assay with ETV3 is 1.36 fold enrichment (6-mer frequency, TF over GST control); in the assay with ETV6 it was 1.27 fold enrichment (6-mer frequency, TF over GST control).
Take GCACGC: the binding signal was 1.09 fold enrichment (6-mer frequency, TF over GST control) with ERF; 1.07 fold enrichment (6-mer frequency, TF over GST control) with ETV3L; 1 fold enrichment (6-mer frequency, TF over GST control) with ETS2; 1.04 fold enrichment (6-mer frequency, TF over GST control) with SPDEF; 1.07 fold enrichment (6-mer frequency, TF over GST control) in the assay with ETV7; 1.14 fold enrichment (6-mer frequency, TF over GST control) in the assay with ETV3. Moreover, the binding signal with ETV6 is 1.07 fold enrichment (6-mer frequency, TF over GST control).
As to TTTAGG, the binding signal with ERF is 1.22 fold enrichment (6-mer frequency, TF over GST control); in the assay with ETV3L it was 1.02 fold enrichment (6-mer frequency, TF over GST control); in the assay with ETS2, 1.11 fold enrichment (6-mer frequency, TF over GST control); in the assay with SPDEF, 1.09 fold enrichment (6-mer frequency, TF over GST control); in the assay with ETV7 it was 1.19 fold enrichment (6-mer frequency, TF over GST control); with ETV3, 1.07 fold enrichment (6-mer frequency, TF over GST control). For the same sequence, the binding signal in the assay with ETV6 was 1.19 fold enrichment (6-mer frequency, TF over GST control).
GCTTGG: the binding signal in the assay with ERF is 1.18 fold enrichment (6-mer frequency, TF over GST control); with ETV3L, 1.01 fold enrichment (6-mer frequency, TF over GST control); with ETS2 it was 1.14 fold enrichment (6-mer frequency, TF over GST control); with SPDEF, 1.08 fold enrichment (6-mer frequency, TF over GST control); in the assay with ETV7 it was 1.13 fold enrichment (6-mer frequency, TF over GST control); in the assay with ETV3, 1.02 fold enrichment (6-mer frequency, TF over GST control). The binding signal in the assay with ETV6 was 1.13 fold enrichment (6-mer frequency, TF over GST control).

The values above are taken from PMC7862700, “An all-to-all approach to the identification of sequence-specific readers for epigenetic DNA modifications on cytosine”.
